# From PubChem BioAssay (Tox21)
# Values joined by “and” are separate entries in the source; they are usually repeats but may differ in a detail not shown here. Equal entries are not always repeated. Results filed as inconclusive are left out. Where a call stands in place of a potency, no number is given. Active and inactive are the calls of the source. Calls follow the shape of the dose curve; as a rule, active = well fitted cell-killing curve with a large enough effect in the repeat runs; inconclusive = weak or mixed curves, or effect the other way; inactive = no such curve, though single readings can be large or run the other way.
# Test: qHTS assay for small molecule activators of the heat shock response signaling pathway - cell viability counter screen (AID 743209); also: nearly all actives have a fitted effect of over 50% in size
# Conditions: HSE-bla HeLa viability, CellTiter-Glo luminescence, 5 h; series mostly up to 62.6 µM
# Source text: U.S. Tox21 Program National Center for Advancing Translational Sciences [NCATS] NIH Chemical Genomics Center [NCGC] U.S. Environmental Protection Agency [EPA] National Institutes of Environmental Health Sciences [NIEHS] National Toxicology Program [NTP] U.S. Food and Drug Administration [FDA] Tox21 Assay Overview: Various chemicals, environmental and physiological stress conditions may lead to the activation of heat shock response/ unfolded protein response (HSR/UPR). There are three heat shock transcription factors (HSFs) (HSF-1, -2, and -4) mediating transcriptional regulation of the human HSR. To identify the compounds that activate HSR signaling, HSE-bla HeLa cell line (Invitrogen, Carlsbad, CA, USA) containing a beta-lactamase reporter gene under the control of the heat shock response elements was used to screen Tox21 10K compound library. The cytotoxicity of the Tox21 compound library against the HSE-bla HeLa cell line was tested in parallel by measuring the cell viability using CellTiter-Glo assay (Promega, Madison, WI) in the same wells.
# Tox21 Assay Protocol Summary: The CellSensor HSE-bla HeLa cells (Invitrogen, Carlsbad, CA, USA) were dispensed at 1500 cells/6uL/well into 1536-well black wall/clear bottom plates using a Multidrop combi (Thermo Fisher Scientific, Waltham, MA) dispenser. After the assay plates were incubated at 37 C and 5% CO2 overnight, 23 nL of compounds dissolved in DMSO, positive controls or DMSO only was transferred to the assay plate by a Pintool station (Kalypsys, San Diego, CA). The plates were incubated at 37 C for 5 h. After 1 uL of LiveBLAzerTM B/G FRET substrate was added using a Flying Reagent Dispenser (FRD, Beckman Coulter, Indianapolis, IN, USA), the plates were incubated at room temperature for 2.5 h, and fluorescence intensity was measured by an Envision plate reader (PerkinElmer, Shelton, CT). For cell viability readout that measures cytotoxicity, 3 ul/well of CellTiter-Glo reagent was added into the assay plates using a FRD. After 30 min incubation at room temperature, the luminescence intensity in the plates was measured using a ViewLux (PerkinElmer) plate reader.
# Potency is read from the fitted curve at half-maximal effect.
row,SMILES,Potency
1,CCCCCCCCCCCCCCCC[N+](C)(C)C,21.1 µM (active) and 43.6 µM (active)
2,CCC[CH2][Sn]([CH2]CCC)([CH2]CCC)[O]C(=O)c1ccccc1,1.38 µM (active)
3,CCCCCCCCCCCCCCCCCCn1cc[n+](C)c1,43.4 µM (active)
4,CCCCOCN(C(=O)CCl)c1c(CC)cccc1CC,inactive
5,CN(C)C1CSSSC1,inactive
6,ClC1=C(Cl)C2(Cl)C3C(Cl)C(Cl)CC3C1(Cl)C2(Cl)Cl (stereo not given),21.8 µM (active) and 38.9 µM (active)
7,C[C@H]1CC[C@@H]2[C@@H](C)[C@H]3[C@H](C[C@H]4[C@@H]5CC=C6CC(O[C@@H]7O[C@H](CO)[C@H](O)[C@H](O[C@@H]8O[C@H](CO)[C@@H](O)[C@H](O)[C@H]8O)[C@H]7O[C@H]7O[C@@H](C)[C@H](O)[C@@H](O)[C@H]7O)CC[C@]6(C)[C@H]5CC[C@]34C)N2C1 (stereo not given in full),16 µM (active)
8,Nc1ccccc1C(=O)OC/C=C/c1ccccc1,34.8 µM (active)
9,CCN(CC)c1c([N+](=O)[O-])cc(C(F)(F)F)c(N)c1[N+](=O)[O-],inactive
10,CCCCCCCCCCCCCCCC[n+]1ccccc1,28.8 µM (active) and 24.5 µM (active) and 48.3 µM (active)
11,COP(=S)(OC)Oc1cc(Cl)c(Br)cc1Cl,inactive
12,[CH3][Hg][Cl],54.8 µM (active)
13,CCOC(=O)C1(c2ccccc2)CCN(CCC(C#N)(c2ccccc2)c2ccccc2)CC1,inactive
14,Oc1ccc(C(c2ccc(O)cc2)(C(F)(F)F)C(F)(F)F)cc1,inactive
15,CCOC(=O)OC1=C(c2cc(C)ccc2C)C(=O)NC12CCC(OC)CC2 (stereo not given),inactive
16,CCCCCCCCCC[N+](C)(C)CCCCCCCCCC,34.7 µM (active)
17,ClC1=C(Cl)[C@]2(Cl)[C@@H]3[C@@H]4C[C@@H]([C@H]5O[C@@H]45)[C@@H]3[C@@]1(Cl)C2(Cl)Cl,48.9 µM (active)
18,O=[N+]([O-])c1ccc2ccc3cccc4ccc1c2c34,inactive
19,Oc1c(Cl)c(Cl)cc(Cl)c1Cl,inactive
20,Fc1cccc(Cl)c1CCl,inactive

row,SMILES,Potency
1,CCCCCCCCCCCCCC[P+](CCCCCC)(CCCCCC)CCCCCC (tested in a mixture with another compound),3.47 µM (active)
2,S=C(SSC(=S)N1CCCCC1)N1CCCCC1,0.106 µM (active)
3,CCc1nn(C)c(C(=O)NCc2ccc(C(C)(C)C)cc2)c1Cl,54.9 µM (active)
4,CC(C)CC(C)Nc1ccc(Nc2ccccc2)cc1 (stereo not given),54 µM (active)
5,CC(C)CCCCCCCOP(=O)(Oc1ccccc1)Oc1ccccc1,inactive
6,COc1cc(C=O)cc2c1[C@H](COC(N)=O)[C@]1(OC(C)=O)ON2C[C@H]2[C@@H]1N2C(C)=O,2.45 µM (active)
7,CC1(c2ccc(Oc3ccccc3)cc2)OC(=O)N(Nc2ccccc2)C1=O (stereo not given),34.9 µM (active)
8,O=C1NCN(c2ccccc2)C12CCN(CC1COc3ccccc3O1)CC2 (stereo not given),inactive
9,CCN,inactive
10,O=[N+]([O-])c1ccc(Oc2ccc(C(F)(F)F)cc2[N+](=O)[O-])cc1,inactive
11,CC(C)CCCCCOC(=O)c1ccccc1C(=O)OCCCCCC(C)C,inactive
12,O=C/C(Cl)=C(/Cl)C(=O)O,38.9 µM (active)
13,CCOc1cc(C(C)(C)C)ccc1C1COC(c2c(F)cccc2F)=N1 (stereo not given),inactive
14,O=c1oc2ccccc2c(O)c1Cc1c(O)c2ccccc2oc1=O,inactive
15,Oc1ccc(C2(c3ccc(O)cc3)c3ccccc3-c3ccccc32)cc1,21.9 µM (active)
16,Cc1cc(C(F)(C(F)(F)F)C(F)(F)F)ccc1NC(=O)c1cccc(I)c1C(=O)NC(C)(C)CS(C)(=O)=O,inactive
17,C[C@@H]1O[C@@H](O[C@H]2C[C@@H](O)[C@]3(CO)[C@H]4[C@H](O)C[C@]5(C)[C@@H](C6=CC(=O)OC6)CC[C@]5(O)[C@@H]4CC[C@]3(O)C2)[C@H](O)[C@H](O)[C@H]1O,20.8 nM (active) and 266 nM (active)
18,N#CNC#N,inactive
19,Cc1cc(C)cc(OP(=O)(Oc2cc(C)cc(C)c2)Oc2cc(C)cc(C)c2)c1,inactive
20,Nc1ccc(Sc2ccc(N)cc2)cc1,inactive
